Several values for one entry are separate records, joined by “and”; a condition that tells them apart may be missing. Equal entries are not always repeated. Results filed as inconclusive are left out. A number with no mark means an inactive call. Activity calls are given as the source filed them. Calls follow the shape of the dose curve; as a rule, active = well fitted curve in the direction sought with a large enough effect; inconclusive = small, poorly fitted or top-dose-only effect, or another doubt; inactive = no such curve, though single readings can be large; an effect the other way counts as inactive or inconclusive.

The target of assay [1] is Cellular tumor antigen p53 (Homo sapiens) (UniProt P04637). Description: Primary qHTS for small molecule compounds that upregulate eGFP-tagged delta133p53alpha (in N-terminal) cells. (AID 2060322). Also: nearly all actives have a fitted effect of over 75% in size. Also: potency is read from the fitted curve at half-maximal effect.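 As to activation: series mostly up to about 56 µM; 0% = DMSO vehicle and 100% = reference activator.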 The conditions noted are these: NCI-H358 eGFP-delta133p53alpha fluorescence, 24 h; activation: stronger effect = higher value. The procedure, abridged:
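NCI-H358 cells pre-induced 24 h with 10 ng/ml doxycycline to express N-terminal eGFP-delta133p53alpha, then dosed 24 h at 37C without doxycycline; fixed, Hoechst-stained, GFP intensity by laser scanning cytometry, normalized to DMSO (0%) and 57.5 uM 5-azacytidine (100%).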

The target of assay [2] is Aldehyde dehydrogenase, mitochondrial (Homo sapiens) (UniProt P05091). Description: qHTS for Inhibitors of the Aldehyde Dehydrogenase Family (ALDH2) Primary screen (AID 2061308).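 Also: plate controls were vehicle for no effect and reference inhibitor for full effect; nearly all actives have a fitted effect of over 55% in size.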 In general terms: qHTS replaces the single test concentration by a dilution series.
The target of assay [3] is Retinaldehyde dehydrogenase 3 (Homo sapiens) (UniProt P47895). Description: qHTS for Inhibitors of the Aldehyde Dehydrogenase Family (ALDH1A3) Validation screen (AID 2061312). Also: nearly all actives have a fitted effect of over 45% in size. Also: potency is read from the fitted curve at half-maximal effect. As to activity change, negative = inhibition: % is scaled to controls: 0 for no effect and ±100 for the full control effect.
For assay [4] the target is unchanged. Description: qHTS for Inhibitors of the Aldehyde Dehydrogenase Family (ALDH1A3) Primary screen (AID 2061315).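 Also: plate controls were DMSO vehicle for no effect and reference inhibitor for full effect.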

Chain of Cellular tumor antigen p53 (Homo sapiens) (P04637 whole entry, looked up): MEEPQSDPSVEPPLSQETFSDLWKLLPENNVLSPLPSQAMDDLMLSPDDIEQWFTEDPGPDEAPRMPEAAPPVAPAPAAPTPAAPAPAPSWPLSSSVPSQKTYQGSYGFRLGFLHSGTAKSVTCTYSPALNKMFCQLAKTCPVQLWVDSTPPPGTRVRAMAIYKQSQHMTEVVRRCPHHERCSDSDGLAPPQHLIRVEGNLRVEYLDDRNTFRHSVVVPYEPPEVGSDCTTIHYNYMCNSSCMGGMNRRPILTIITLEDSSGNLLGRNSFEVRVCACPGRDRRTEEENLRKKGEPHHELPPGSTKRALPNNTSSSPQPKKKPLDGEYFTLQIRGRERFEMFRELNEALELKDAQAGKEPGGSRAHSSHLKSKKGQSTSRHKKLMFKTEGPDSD

As for `COc1ccccc1N1CCN(CCCCNC(=O)c2ccc(-c3cscn3)cc2)CC1`, in assay [1], the activation was 4.3%. Moreover, the Potency result in assay [2], in assay [3] and in assay [4] was “inactive” each time.
As to `Cc1ccccc1CN1CCn2c1nc1c(c2=O)CN(Cc2ccccc2)CC1`, the activation in assay [1] is 0.477%. Further, the Potency entry in assay [2], in assay [3] and in assay [4] was “inactive” throughout.
As to `c1cc(OCCCN2CCCCC2)ccc1CN1CCCCC1`, in assay [1], the activation was 5.25%. The Potency result in assay [2], in assay [3] and in assay [4] was “inactive” throughout.
As for `COc1ccc2c(c1O[C@H]1CCNC1)CCC2`, in assay [1], the activation is -0.955%. Also, the Potency result in assay [2], in assay [3] and in assay [4] was “inactive” each time.
In the case of `CN(C)CCCOc1nn(Cc2ccccc2)c2ccccc12`, the activation in assay [1] was 8.47% and -14.3%. In addition, the Potency entry in assay [2], in assay [3] and in assay [4] was “inactive” each time.
On to `O=C(N[C@H](Cc1cscn1)C(=O)N[C@@H](CC1CCCCC1)[C@@H](O)[C@@H](O)C1CC1)c1nc2ccccc2[nH]1`, for which the activation in assay [1] is 5.25%. Besides, the Potency result in assay [2], in assay [3] and in assay [4] was “inactive” each time.
`Fc1ccc(-c2cncc(CN3CCN(c4cccc5c4OCCO5)CC3)c2)cc1`: the activation in assay [1] is -10%. Also, the Potency entry in assay [2], in assay [3] and in assay [4] was “inactive” each time.
Consider `CCNC(=O)N1CCCN(c2ccc(C(=O)NCCc3ccc(Cl)cc3Cl)cc2NC(=O)c2cccc(Cl)c2)CC1`, for which, in assay [1], the activation is 1.91%. For the same compound, the Potency result in assay [2], in assay [3] and in assay [4] was “inactive” in each case.
Turning to `Cn1c(=O)c2c(ncn2Cc2ccc(C(C)(C)C)cc2)n(C)c1=O`, the activation in assay [1] was -5.25%. The Potency result in assay [2], in assay [3] and in assay [4] was “inactive” each time.
Consider `CCc1cc2c(=O)c(-c3nc4ccccc4s3)coc2c(CN2CCCCC2)c1O`, for which the activation in assay [1] is 0.955%. Besides, the Potency result in assay [2], in assay [3] and in assay [4] was “inactive” throughout.
Regarding `Cc1cc(OCCCS(C)(=O)=O)cc(C)c1-c1cccc(COc2ccc3c(c2)OCC3CC(=O)O)c1` (stereo not given), the activation in assay [1] was 6.68%. For the same compound, the Potency entry in assay [2], in assay [3] and in assay [4] was “inactive” throughout.
For the compound `O=C(O)Cc1ccc2oc(-c3ccc(NC(=O)/C=C/c4ccc(Br)cc4)c(F)c3)nc2c1`, the activation in assay [1] was 25.8%. Also, the Potency entry in assay [2], in assay [3] and in assay [4] was “inactive” in each case.
In the case of `O=C(OC1CN2CCC1CC2)N1CCc2ccccc2C1c1ccccc1` (stereo not given), in assay [1], the activation was -3.82%. Moreover, the Potency result in assay [2], in assay [3] and in assay [4] was “inactive” in each case.
As for `O=C(O)C1CN(Cc2ccc(-c3nc4cc(Cc5ccccc5F)ccc4s3)c(F)c2)C1`, in assay [1], the activation was -12.4%. Also, the activity change, negative = inhibition is -1.77% [at 11.2 µM] in assay [2], -10% [at 20.1 µM] in assay [3] and -4.23% [at 11.2 µM] in assay [4].
For the compound `CCCCS(=O)(=O)NC(Cc1ccc(OCCCCC2CCNCC2)cc1)C(=O)O` (stereo not given), the activation in assay [1] was 12.9%. In addition, the Potency result in assay [2], in assay [3] and in assay [4] was “inactive” each time.
As for `Cc1cccc2c1NC(=O)C2(c1ccc(O)cc1)c1ccc(O)cc1`, the Potency in assay [1] was 0.213 µM (active). Moreover, the Potency result in assay [2], in assay [3] and in assay [4] was “inactive” each time.
With `CC(C)S(=O)(=O)Nc1ccc(F)c(C(=O)c2c[nH]c3ncc(-c4cccnc4)cc23)c1F`, the activation in assay [1] was 28.6%. Moreover, the Potency result in assay [2], in assay [3] and in assay [4] was “inactive” in each case.
With `CN[C@H](CNC(=O)N1CCC[C@@H]([C@@H](OCCNC(=O)OC)c2cccc(Cl)c2)C1)C[C@H]1CCCOC1`, in assay [1], the activation is 11.5%. For the same compound, the Potency entry in assay [2], in assay [3] and in assay [4] was “inactive” in each case.
In the case of `NCc1c[nH]c(=S)n1C1CCc2c(F)cc(F)cc2C1` (stereo not given), the activation in assay [1] was -0.477%. Also, the Potency entry in assay [2], in assay [3] and in assay [4] was “inactive” throughout.
As for `CCCCN1CCCC[C@H]1C(=O)Nc1c(C)cccc1C`, the activation in assay [1] is -18.6% and -5.25%. The Potency entry in assay [2], in assay [3] and in assay [4] was “inactive” each time.
Regarding `O=C(Nc1ccc(CN2CCOCC2)cc1)c1ccc(-c2cccc(Cl)c2)o1`, the activation in assay [1] is -8.59%. The Potency result in assay [2], in assay [3] and in assay [4] was “inactive” throughout.
Turning to `Cc1[nH]cnc1C1CCN(c2nc3cccc4c3n2CCC4=O)CC1`, the activation in assay [1] was 1.43%. The Potency entry in assay [2], in assay [3] and in assay [4] was “inactive” in each case.
Take `CCC(C(C)O)n1ncn(-c2ccc(N3CCN(c4ccc(OCC5COC(Cn6cncn6)(c6ccc(F)cc6F)C5)cc4)CC3)cc2)c1=O` (stereo not given): the activation in assay [1] was 5.25%. In addition, the Potency entry in assay [2], in assay [3] and in assay [4] was “inactive” in each case.
Regarding `Cc1ccc2[nH]c(=O)c(C3=NN(C(=O)CCC(=O)O)C(c4ccc(Br)cc4)C3)c(-c3ccccc3)c2c1` (stereo not given), the activation in assay [1] was -22.4%. For the same compound, the Potency result in assay [2], in assay [3] and in assay [4] was “inactive” in each case.
As to `Cc1onc(-c2ccccc2Cl)c1C(=O)N(C)c1ccc(Cl)cc1`, the activation in assay [1] was -1.43%. Also, the Potency entry in assay [2], in assay [3] and in assay [4] was “inactive” throughout.
Take `COc1cc(Nc2nc3ccccc3nc2NS(=O)(=O)c2cccc(NC(=O)c3ccc(C)c(OC)c3)c2)cc(OC)c1`: in assay [1], the activation was 10%. Further, the Potency entry in assay [2], in assay [3] and in assay [4] was “inactive” in each case.
Turning to `Cc1ccc2nc(N)[nH]c(=O)c2c1Sc1ccncc1`, the activation in assay [1] is -10% and -17.7%. Also, the Potency result in assay [2] and in assay [4] was “inactive” each time. Also, the Potency in assay [3] was 7.94 µM (active).
On to `CC(=O)SCC(=O)c1ccc(NS(=O)(=O)c2ccc(OCCCN(C)C)cc2)nc1`, for which the activation in assay [1] was 10%. Further, the Potency entry in assay [2], in assay [3] and in assay [4] was “inactive” each time.
As for `O=C(COc1ccc2ccccc2c1Br)Nc1cccnc1`, the activation in assay [1] was -15.8%. Besides, the Potency result in assay [2], in assay [3] and in assay [4] was “inactive” in each case.
Regarding `Cc1ccc(NC(=O)C(C)C)cc1C1CCN(Cc2ccc(Oc3ccc(F)c(F)c3)cc2)CC1`, in assay [1], the activation was 16.7%. The Potency entry in assay [2], in assay [3] and in assay [4] was “inactive” in each case.
